# Screens as filed in PubChem.
# The full list was thinned out, with hits kept by preference.
# Cruzain inh noDet – blocks cruzain activity in detergent-free assay; purified cruzain, Z-FR-AMC fluorescence, no detergent; P25779; Potency, µM, for inactives: max response, negative = inhibition, usual class: inhibitors; 200,000 tested, 2.3% active;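 note: plate controls were enzyme without inhibitor for no effect and buffer without enzyme for full effect; nearly all actives have a fitted effect of over 40% in size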
#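 Purified cruzain at 1.5 nM, pre-incubated 15 min with compound at room temperature in 100 mM sodium acetate pH 5.5, 5 mM DTT, 0.00005% Triton X-100. Reaction started with 2 uM Z-FR-AMC; AMC fluorescence increase over 60 s gives rate.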
# Giardia FBPA inh-1 – inhibitors of Giardia lamblia fructose-1,6-bisphosphate aldolase; purified Giardia FBPA; A8B2U2; 290,000 tested, 0.71% active; Potency, µM (highest dose often 59.6 µM), for the others: at the highest dose activity, negative = inhibition, usual class: inhibitors; note: nearly all actives have a fitted effect of over 55% in size
# Target sequence (A8B2U2 whole entry, looked up): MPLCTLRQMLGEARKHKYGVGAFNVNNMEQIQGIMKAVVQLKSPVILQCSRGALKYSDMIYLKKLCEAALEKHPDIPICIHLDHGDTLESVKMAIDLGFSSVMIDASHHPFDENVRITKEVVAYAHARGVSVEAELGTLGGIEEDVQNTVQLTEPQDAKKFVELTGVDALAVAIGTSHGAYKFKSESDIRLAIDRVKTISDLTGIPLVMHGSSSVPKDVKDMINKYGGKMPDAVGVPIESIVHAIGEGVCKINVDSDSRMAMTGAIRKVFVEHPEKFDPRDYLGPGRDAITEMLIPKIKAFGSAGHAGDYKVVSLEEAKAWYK
#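 40 nM FBPA preincubated 10 min at RT with compound (up to 57.5 uM final), then substrate plus GAPDH/TPI/NAD/arsenate coupling and diaphorase/resazurin added. Fluorescence read after 20 min at RT, 525/598 nm.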
# Cruzain Triton – inhibitors of Trypanosoma cruzi cruzain with detergent | P25779 | purified cruzain, Z-FR-AMC fluorescence, 0.01% Triton | Potency, µM, inactives show max response, negative = inhibition, most hits filed as inhibitors | 200,000 tested, 0.43% active | AID 1478;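 note: plate controls were neutral wells for no effect and buffer without enzyme for full effect; nearly all actives have a fitted effect of over 40% in size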
#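 Enzyme 1.5 nM, Z-FR-AMC 2 uM, NaOAc 100 mM pH 5.5, DTT 5 mM, Triton X-100 0.01%; 15 min RT compound preincubation; kinetic ex360/em450, 60 s delta.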
# Giardia growth – blocks growth of Giardia lamblia trophozoites | Potency, µM (doses to about 57.5 µM), for inactives: at the highest dose activity change, negative = inhibition, hits mostly inhibitors | Giardia lamblia trophozoite growth inhibition | 1,500 tested, 5% active | shares compounds with Giardia FBPA inh-1;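 note: trophozoites exposed to compound for 48 h at 37 °C; nearly all actives have a fitted effect of over 70% in size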
# Mammal cell tox – counter-screen for Giardia aldolase inhibitors: mammalian cell toxicity; 1,500 tested, 4% active; Potency, µM (highest dose often 57.5 µM), without a hit: at the top dose viability change, negative = toxicity, actives largely listed as inhibitors; mammalian cell viability counter-screen, qHTS; shares compounds with Giardia FBPA inh-1;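 note: Chinese hamster ovary cells used as mammalian cytotoxicity surrogate; viability measured as cellular ATP by luminescence; compound exposure lasted 48 h before reading; nearly all actives have a fitted effect of over 60% in size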
# Giardia FBPA inh-2 – confirmation of Giardia fructose-bisphosphate aldolase inhibitors. 1,500 tested, 5% active. purified Giardia aldolase enzyme activity, qHTS. shares compounds with Giardia FBPA inh-1. AID 2787. Potency, µM (titrated, usually from 57.5 µM), without a hit: at the highest dose activity change, negative = inhibition, usual class: inhibitors; note: nearly all actives have a fitted effect of over 45% in size
# Rabbit aldolase – selectivity test for Giardia aldolase inhibitors: rabbit aldolase; Potency, µM (doses to about 57.5 µM), for inactives: at the top dose activity, negative = inhibition, actives largely listed as inhibitors; AID 2794; shares compounds with Giardia FBPA inh-1; Rabbit muscle FBPA enzyme inhibition, selectivity counter-screen; 1,500 tested, 4% active; note: nearly all actives have a fitted effect of over 60% in size
# GAPDH counter – GAPDH inhibition flagged for Giardia aldolase hits; shares compounds with Giardia FBPA inh-1; GAPDH coupling enzyme counterscreen, biochemical, qHTS; Potency, µM (series often up to 57.5 µM), inactives show at the highest dose activity change, negative = inhibition, hits mostly inhibitors; 1,500 tested, 6% active; note: nearly all actives have a fitted effect of over 55% in size
# The depositor's hits bear a star; u = inconclusive; x = no result given; [ ] = dose if it differs, or a comment. Calls come from the whole dose curve; as a rule, active = well fitted curve in the direction sought with a large enough effect; inconclusive = small, poorly fitted or top-dose-only effect, or another doubt; inactive = no such curve, though single readings can be large; an effect the other way counts as inactive or inconclusive. Unless noted, % is set by controls: 0 for no effect and ±100 for the full control effect; potency is the fitted concentration of half-maximal effect.
SMILES,Cruzain inh noDet,Giardia FBPA inh-1,Cruzain Triton,Giardia growth,Mammal cell tox,Giardia FBPA inh-2,Rabbit aldolase,GAPDH counter
Cc1ccccc1/C=N/Nc1nc2ccccc2c(=O)n1O,x,18µM*,x,u,-6%,-22%,-14%,-15%
CCOC(=O)c1cccc(NC(=O)c2cc3ccccn3n2)c1,-3%,x,-5%,x,x,x,x,x
COc1cc(NC(=O)Cn2c(=O)oc3cc(S(=O)(=O)N4CCCCCC4)ccc32)cc(OC)c1,-8%,x,-5%,x,x,x,x,x
COc1ccccc1N=Nc1nc(-c2ccccc2)c(-c2ccccc2)[nH]1,-23%,14%,-5%,x,x,x,x,x
Cc1ccc2cc(CN(Cc3cccs3)Cc3nnnn3C(C)(C)C)c3nnnn3c2c1,-5%,6%,-3%,x,x,x,x,x
O=C(CNC(=O)c1ccco1)OCc1ccc(Br)cc1,x,2%,x,x,x,x,x,x
O=C(O)c1cc2nccc(-c3ccc(F)cc3)n2n1,x,18µM*,x,23%,-2%,13%,11%,6%
CO[C@@H]1COC(=O)CCC[C@@H](C)[C@H](OC)COC(=O)[C@H](Cc2ccccc2)NC(=O)C/C=C\[C@H]1C,x,-2%[12.9 µM],x,x,x,x,x,x
CCOc1ccc(NC(=O)C(=O)NCC(c2cccnc2)N2CCc3ccccc32)cc1 (stereo not drawn),-7%,x,-1%,x,x,x,x,x
COC(=O)c1ccc(NC(=O)C2CCN(S(=O)(=O)c3ccc4c(c3)CCCN4C(C)=O)CC2)cc1,u,x,-5%,x,x,x,x,x
N#C/C(=N\Nc1ccccc1)C(N)=S,x,20µM*,x,u,7%,12%,24%,13%
O=c1[nH]ccc2c(S(=O)(=O)N3CCCNCC3)cccc12,u,-3%,-1%,x,x,x,x,x
COC(=O)c1ccc(CC(=O)c2c(C)cc(O)cc2O)o1,-4%,16µM*,-6%,-16%,6%,16µM*,40µM*,u
COc1cccc(CN2CCN(Cc3cc(OC)c(OC)cc3OC)CC2)c1,x,14µM*,x,-25%,4%,-5%,5%,5%
Cc1nnc(SCc2nc3ccccc3[nH]2)s1,-1%,-12%,-2%,x,x,x,x,x
COC(=O)c1cc(NC(=O)c2ccccc2)c(=O)oc1C,x,3%,x,x,x,x,x,x
O=C(Nc1ccc(C(=O)N2CCN(c3ccccc3)CC2)cc1)c1nsc2ccccc12,-29%,x,-1%,x,x,x,x,x
COc1ccc(NC(=O)CCCn2nc(C)c3sc4ccccc4c3c2=O)cc1,-12%,x,-1%,x,x,x,x,x
Brc1cccc(-c2nnn3c2nc(NCc2ccc4c(c2)OCO4)c2ccccc23)c1,-22%,x,-2%,x,x,x,x,x
c1ccc2c(CSc3nnc(-c4ccncc4)o3)cccc2c1,20%,0%,-9%,x,x,x,x,x
COc1ccc(N2C(=O)c3ccccc3C2O)cc1 (stereo not drawn),x,10%,x,x,x,x,x,x
C#C[C@]1(O)CC[C@H]2C3CCC4=Cc5oncc5CC4(C)C3CCC21C (stereo partly drawn),8%,-5%,-8%,x,x,x,x,x
Oc1c(C(Nc2nc3ccccc3s2)c2ccco2)ccc2cccnc12 (stereo not drawn),7.9µM*,16µM*,1%,35%,u,-23%,-3%,-8%
COc1ccc2[nH]c(=S)[nH]c2c1,0%,7.1µM*,6%,2%[10.4 µM],2%,3%,4%,4%
CCCCNc1ccc(-c2nc(-c3ccco3)no2)cc1[N+](=O)[O-],u,x,-15%,x,x,x,x,x
Cc1ccc2onc(CC(=O)Nc3ccc(C(C)C)cc3)c2c1,5%,x,-8%,x,x,x,x,x
